Screening results (PubChem BioAssay)
A selection: hits, their analogues and other compounds. The true share with any hit is near 0.7%.
Epigenetic reg = regulators of epigenetic silencing causing reporter derepression in mouse cells; Potency, µM (top dose mostly 53.9 µM), for inactives: top-dose GFP activation, usual class: activators; actives 0.2% (n = 280,000); murine LDR cells, GFP reporter derepression, 30 h; further: % of control where 0% means no effect; nearly all actives have a fitted effect of over 60% in size
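Reporter derepression read as number of fluorescent GFP-positive objects, 20-120 um in size, counted by laser-scanning cytometer. Mouse LDR line with an epigenetically silenced CMV-GFP locus; compound incubation 30 h, 37 C.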
PINK1 expr mod = PINK1 expression modulation | PINK1 immunofluorescence, high-content cytometry, 24 h | Potency, µM (doses to about 76.6 µM), without a hit: at the highest dose activation (PINK1 increase), hits mostly activators | actives 0.2% (n = 410,000) | AID 624263; active means well fitted activation curve with a large enough effect; inconclusive means small, poorly fitted or top-dose-only effect; cell line not stated here; further: % of control where 0% means no effect; nearly all actives have a fitted effect of over 65% in size
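A stable cell line was treated with compounds at 5 concentrations for 24 hours, with CCCP as control. PINK1 levels and mitochondrial localization were measured by immunofluorescence with mitochondrial, cell and nuclear markers after fixation, read by laser-scanning cytometry.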
GLS inh = glutaminase GLS (human) inhibition; O94925; GLS enzymatic activity, qHTS titration; Potency, µM (doses to about 45.5 µM), without a hit: at the top dose activity change, negative = inhibition, actives largely listed as inhibitors; actives 0.21% (n = 410,000); further: on the % scale 0 is the no-effect control and ±100 the full control effect
Target sequence (O94925 whole entry, looked up): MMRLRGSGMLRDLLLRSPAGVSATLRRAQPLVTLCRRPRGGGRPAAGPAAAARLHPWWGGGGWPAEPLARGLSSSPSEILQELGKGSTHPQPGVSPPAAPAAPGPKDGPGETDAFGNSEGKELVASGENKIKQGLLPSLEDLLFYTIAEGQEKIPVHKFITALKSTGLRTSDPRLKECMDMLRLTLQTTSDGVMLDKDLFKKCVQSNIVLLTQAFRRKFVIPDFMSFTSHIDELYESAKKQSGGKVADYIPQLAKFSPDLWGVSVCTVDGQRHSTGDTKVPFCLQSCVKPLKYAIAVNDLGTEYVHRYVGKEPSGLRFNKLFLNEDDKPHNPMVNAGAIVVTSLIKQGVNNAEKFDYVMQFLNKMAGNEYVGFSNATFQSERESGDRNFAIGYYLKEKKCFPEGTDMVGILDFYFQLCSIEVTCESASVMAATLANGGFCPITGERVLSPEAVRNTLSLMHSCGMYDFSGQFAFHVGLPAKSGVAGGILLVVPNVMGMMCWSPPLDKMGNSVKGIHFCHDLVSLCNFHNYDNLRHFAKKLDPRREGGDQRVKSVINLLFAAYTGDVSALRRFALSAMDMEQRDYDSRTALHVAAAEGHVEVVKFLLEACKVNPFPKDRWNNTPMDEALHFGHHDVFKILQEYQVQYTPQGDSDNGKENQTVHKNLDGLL
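hKGA; 45 mM KH2PO4 pH 8.2 + 0.02% Tween-20; cpd via pin tool; 1 mM Gln soln; GluOx/HRP/Amplex Red; RT 30 min; fluor. t0 & final.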
Vif-APOBEC3F blk = Vif-A3F binding inhibition. HeLa A3F-eYFP + Vif (tagged APOBEC3F with the HIV-1 protein that degrades it), YFP fluorescence increase. Potency, µM (titrated, usually from 46.1 µM), for the others: at the highest dose activity, negative = active. actives 0.2% (n = 390,000). AID 602313; further: % of control where 0% means no effect; nearly all actives have a fitted effect of over 65% in size
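HeLa cells stably expressing A3F-eYFP plus Vif, plated and incubated overnight at 37 deg C, then exposed to compounds overnight at 37 deg C. Blocked degradation read as raised yellow fluorescence (Ex 488/Em 500-530).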
Vif-APOBEC3G blk = Vif-A3G binding inhibition. Q9HC16. actives 0.076% (n = 410,000). HeLa A3G-eYFP + Vif (tagged APOBEC3G with the HIV-1 protein that degrades it), YFP fluorescence, overnight. AID 602310. Potency, µM (doses to about 46.1 µM), without a hit: at the top dose activity, negative = active, most hits filed as inhibitors; further: on the % scale 0 is the no-effect control and ±100 the full control effect; nearly all actives have a fitted effect of over 60% in size
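HeLa cells stably expressing Vif and C-terminally eYFP-tagged A3G, seeded overnight at 37 deg C, then exposed to compound by pintool overnight at 37 deg C. Rise in yellow fluorescence (Ex 488/Em 500-530, Acumen) marks blocked Vif-driven A3G degradation.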
* hit, by the source's call; ? = inconclusive; nt = no result given; [ ] = remark or other dose. Unless noted, the call rests on the fitted dose curve; in most records, active means well fitted curve in the direction sought with a large enough effect; inconclusive means small, poorly fitted or top-dose-only effect, or another doubt; inactive means no such curve, though single readings can be large; an effect the other way counts as inactive or inconclusive. Potency means the concentration at half of the fitted maximal effect.

SMILES | Epigenetic reg | PINK1 expr mod | GLS inh | Vif-APOBEC3F blk | Vif-APOBEC3G blk
N#Cc1cc(C#N)c(SCC(=O)N2CC(=O)Nc3ccccc32)nc1N | nt | 18% | -1% | ? | -29%
O=C(N/N=C/c1cnc(N2CCCCC2)s1)c1ccc(C(F)(F)F)cc1 | 2% | 7.1µM* | -9% | 0% | -3%
NC(=S)n1[nH]c(-c2ccc([N+](=O)[O-])cc2)c(N=Nc2cccc(Cl)c2)c1=O | -1% | 13µM* | 11% | -3% | -1%
N#Cc1ccccc1NC(=O)CSc1nc(-c2ccccc2)cc(C(F)(F)F)c1C#N | 13µM* | 10% | 0% | 11µM* | -30%
COc1ccc(-c2nc3cc(C)ccc3cc2CN(C(=O)c2cc(C)nn2C)C2CC2)cc1OC | nt | 0% | nt | nt | nt
O=c1c2ccccc2nc(/C=C/c2ccc([N+](=O)[O-])o2)n1CCCO | ? | 11% | -2% | 22µM* | ?
COc1cc(=O)n2c(c1C(=O)NC(C)c1ccco1)CCN(C(=O)c1[nH]c(C)cc1C)CC2 (stereo not drawn) | nt | 0% | nt | nt | nt
O=c1c2ccccc2sc2ccc(NCCCN3CCOCC3)cc12 | nt | 2% | 7% | 22µM* | ?
O=C(NCC1Cc2cccc(-c3cnccn3)c2O1)c1ccc(F)c(Cl)c1 (stereo not drawn) | nt | 1% | nt | nt | nt
N#C/C(=C\c1ccc(N2CCOCC2)o1)c1ccccc1 | 11µM* | nt | 22% | ? | ?
CC(OC(=O)c1cccc(O)c1)C(=O)N(C)Cc1ccccc1 (stereo not drawn) | nt | 0% | -1% | -7% | -7%
CCN(CC)c1ccc(/C=C2/SC(=O)N(C(C)C)C2=O)o1 | 11µM* | 10% | ? | ? | ?
c1cncc(OC2CCN(Cc3ccc4c(c3)CN(Cc3ccc5c(c3)OCCO5)CCO4)CC2)c1 | nt | 1% | nt | nt | nt
CNC(=O)N(O)C1N(/N=C/c2ccc(N(C)C)cc2)C(=S)SC1(C)C (stereo not drawn) | nt | 0% | 12% | 7% | -6%
CCOC(=O)Cc1csc(NC(=O)c2sc3nc4cc(C)ccc4cc3c2N)n1 | ? | ? | 12% | ? | ?
N#C/C(=N/Nc1ccc(OC(F)(F)F)cc1)C(N)=S | -1% | 14µM* | ? | -13% | 5%
N#Cc1c(C(F)(F)F)cc(-c2ccco2)nc1SCc1ccccn1 | ? | 0%[38.3 µM] | 5% | 25µM* | ?
CCCC1=[N+](CC(=O)c2ccc(Br)cc2)CCn2cccc21 | 0% | 4% | ? | 11µM* | -23%
O=C(Cn1cc(S(=O)(=O)Cc2ccccc2F)c2ccccc21)Nc1ccc(F)c(Cl)c1 | -1% | 35µM* | -10% | 0% | -4%
O=C(NCCc1nnc2n1CCN(Cc1ccc3c(c1)CCO3)CC2)c1ccco1 | nt | 1% | nt | nt | nt
COc1cccc2sc(N(CCN(C)C)C(=O)/C=C/c3cccs3)nc12 | ? | -1% | 3% | -5% | -15%
Cc1c(C(=O)N2CC3CCC2C3)sc2ncnc(NCCc3ccccn3)c12 (stereo not drawn) | nt | -1% | nt | nt | nt
CC(=C/C(=O)O)/C=C/c1ccc(Cl)o1 | -8% | -1% | 18µM* | -7% | -1%
C/C(=N/Nc1ccc([N+](=O)[O-])cc1)c1ccc(C)cc1C | -1% | ? | 3% | -17% | -12%
COc1ccccc1N1C(=O)C(Cl)=C(Nc2ccccc2O)C1=O | 13% | 2% | ? | 22µM* | ?
SMILES | Epigenetic reg | PINK1 expr mod | GLS inh | Vif-APOBEC3F blk | Vif-APOBEC3G blk
N=C1/C(=C/c2cccs2)C(=O)N=C2SN=C(SCc3ccccc3)N12 | -1% | ? | 31% | 13% | -8%
Cc1cc(C)nc(NC(=NCc2ccc3c(c2)OCO3)NC(=O)Nc2ccccc2)n1 | 4% | 14µM* | 2% | -1% | 1%
Cc1c(C(=O)NCc2ccc(F)cc2)sc2ncnc(NCC3CCCO3)c12 (stereo not drawn) | nt | 1% | nt | nt | nt
Cc1n[nH]c(=S)n1/N=C/c1ccccc1OCc1ccc(Cl)cc1Cl | 6% | 13µM* | 1% | -7% | -1%
CCC(Sc1nc(C)cc(C)n1)C(=O)NC1=NN=C(c2ccc(C)cc2)CS1 (stereo not drawn) | 3% | 14µM* | -2% | -18% | -15%
Cc1cnc(SCC2CCCO2)nc1C1CCCN(Cc2cc3c(cc2Cl)OCO3)C1 (stereo not drawn) | nt | 1% | nt | nt | nt
O=C1CC(C(=O)N2CCN(c3ccccc3O)CC2)CN1Cc1ccccc1 (stereo not drawn) | nt | 0% | 5µM* | -4% | -4%
